Data as given in the supplement of paper PMC12819154, “High-throughput peptide-centric local stability assay extends protein–ligand identification to membrane proteins, tissues and bacteria” (Nature Structural & Molecular Biology, 2025).

Compound: CN[C@@H]1C[C@H]2O[C@@](C)([C@@H]1OC)n1c3ccccc3c3c4c(c5c6ccccc6n2c5c31)C(=O)NC4 [staurosporine]
Test: log2 fold change of tryptic peptide abundance, ligand vs vehicle (limited proteolysis) (log2 ratio); higher = more trypsin-susceptible (destabilized)
Conditions: ligand concentration: 20 uM; sample: K562 cleared lysate; digestion: 4 min, 22 C (HT-PELSA RT4min, Orbitrap Astral)

Chain of UniProt P42696 (P42696 whole entry): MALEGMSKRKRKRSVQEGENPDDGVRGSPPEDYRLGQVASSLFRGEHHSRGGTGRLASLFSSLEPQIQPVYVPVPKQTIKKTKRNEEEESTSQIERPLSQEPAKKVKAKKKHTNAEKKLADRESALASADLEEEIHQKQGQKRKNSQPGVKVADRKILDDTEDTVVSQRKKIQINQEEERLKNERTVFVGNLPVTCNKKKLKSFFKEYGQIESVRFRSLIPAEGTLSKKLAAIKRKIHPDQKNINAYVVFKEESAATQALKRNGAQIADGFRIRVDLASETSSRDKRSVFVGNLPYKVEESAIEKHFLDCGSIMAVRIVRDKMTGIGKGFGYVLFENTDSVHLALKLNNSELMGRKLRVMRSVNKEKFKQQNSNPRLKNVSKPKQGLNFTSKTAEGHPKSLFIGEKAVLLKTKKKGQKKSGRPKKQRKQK
Chain of UniProt Q9NWZ3 (Q9NWZ3 whole entry): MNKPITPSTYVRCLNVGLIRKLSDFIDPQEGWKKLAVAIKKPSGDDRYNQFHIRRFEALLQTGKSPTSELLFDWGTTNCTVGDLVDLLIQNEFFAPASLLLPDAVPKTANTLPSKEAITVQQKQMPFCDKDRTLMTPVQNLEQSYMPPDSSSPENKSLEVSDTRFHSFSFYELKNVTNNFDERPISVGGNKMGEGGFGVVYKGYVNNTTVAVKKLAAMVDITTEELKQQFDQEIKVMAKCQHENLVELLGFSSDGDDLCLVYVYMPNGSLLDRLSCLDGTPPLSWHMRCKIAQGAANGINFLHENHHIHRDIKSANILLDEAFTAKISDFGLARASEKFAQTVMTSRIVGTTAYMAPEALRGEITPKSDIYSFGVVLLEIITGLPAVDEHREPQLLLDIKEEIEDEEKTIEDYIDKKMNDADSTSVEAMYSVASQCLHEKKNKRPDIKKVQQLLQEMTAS
Chain of UniProt Q9UBS0 (Q9UBS0 whole entry): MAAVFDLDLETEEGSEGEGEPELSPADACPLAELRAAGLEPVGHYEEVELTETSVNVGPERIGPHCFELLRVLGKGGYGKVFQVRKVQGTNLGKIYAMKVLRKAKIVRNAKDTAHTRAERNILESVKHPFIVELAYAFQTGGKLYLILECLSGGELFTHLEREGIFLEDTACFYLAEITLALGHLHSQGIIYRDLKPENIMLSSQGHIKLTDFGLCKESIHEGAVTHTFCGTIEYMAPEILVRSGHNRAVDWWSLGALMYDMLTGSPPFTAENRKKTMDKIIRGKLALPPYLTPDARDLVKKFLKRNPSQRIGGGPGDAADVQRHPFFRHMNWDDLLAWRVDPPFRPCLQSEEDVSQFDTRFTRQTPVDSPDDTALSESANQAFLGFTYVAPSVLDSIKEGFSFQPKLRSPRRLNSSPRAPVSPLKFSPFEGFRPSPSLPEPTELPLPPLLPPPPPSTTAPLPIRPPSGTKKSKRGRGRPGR
Chain of UniProt Q16629 (Q16629 whole entry): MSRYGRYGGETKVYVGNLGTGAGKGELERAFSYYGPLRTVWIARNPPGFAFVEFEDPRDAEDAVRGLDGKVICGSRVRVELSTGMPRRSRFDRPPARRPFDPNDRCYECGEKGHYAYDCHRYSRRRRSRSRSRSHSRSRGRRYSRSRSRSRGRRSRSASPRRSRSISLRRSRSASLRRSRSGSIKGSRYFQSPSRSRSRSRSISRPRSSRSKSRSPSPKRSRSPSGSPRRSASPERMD
Chain of UniProt P53671 (P53671 whole entry, looked up): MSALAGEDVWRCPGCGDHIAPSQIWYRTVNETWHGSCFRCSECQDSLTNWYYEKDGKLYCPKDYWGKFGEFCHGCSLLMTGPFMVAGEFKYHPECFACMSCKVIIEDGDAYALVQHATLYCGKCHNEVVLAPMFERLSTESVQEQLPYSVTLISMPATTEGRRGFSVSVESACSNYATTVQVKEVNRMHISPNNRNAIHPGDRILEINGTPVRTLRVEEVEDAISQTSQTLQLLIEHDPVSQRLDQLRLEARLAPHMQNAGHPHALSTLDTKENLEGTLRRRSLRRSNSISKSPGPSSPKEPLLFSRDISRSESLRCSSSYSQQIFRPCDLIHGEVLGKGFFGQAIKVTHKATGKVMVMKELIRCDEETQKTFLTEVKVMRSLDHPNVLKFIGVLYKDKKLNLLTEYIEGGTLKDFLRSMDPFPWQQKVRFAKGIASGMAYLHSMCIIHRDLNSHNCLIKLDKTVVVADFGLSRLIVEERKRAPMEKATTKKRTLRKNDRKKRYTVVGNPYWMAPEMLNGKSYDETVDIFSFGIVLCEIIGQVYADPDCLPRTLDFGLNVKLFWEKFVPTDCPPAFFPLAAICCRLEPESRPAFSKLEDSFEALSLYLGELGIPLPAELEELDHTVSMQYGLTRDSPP
Chain of UniProt O75170 (O75170 whole entry): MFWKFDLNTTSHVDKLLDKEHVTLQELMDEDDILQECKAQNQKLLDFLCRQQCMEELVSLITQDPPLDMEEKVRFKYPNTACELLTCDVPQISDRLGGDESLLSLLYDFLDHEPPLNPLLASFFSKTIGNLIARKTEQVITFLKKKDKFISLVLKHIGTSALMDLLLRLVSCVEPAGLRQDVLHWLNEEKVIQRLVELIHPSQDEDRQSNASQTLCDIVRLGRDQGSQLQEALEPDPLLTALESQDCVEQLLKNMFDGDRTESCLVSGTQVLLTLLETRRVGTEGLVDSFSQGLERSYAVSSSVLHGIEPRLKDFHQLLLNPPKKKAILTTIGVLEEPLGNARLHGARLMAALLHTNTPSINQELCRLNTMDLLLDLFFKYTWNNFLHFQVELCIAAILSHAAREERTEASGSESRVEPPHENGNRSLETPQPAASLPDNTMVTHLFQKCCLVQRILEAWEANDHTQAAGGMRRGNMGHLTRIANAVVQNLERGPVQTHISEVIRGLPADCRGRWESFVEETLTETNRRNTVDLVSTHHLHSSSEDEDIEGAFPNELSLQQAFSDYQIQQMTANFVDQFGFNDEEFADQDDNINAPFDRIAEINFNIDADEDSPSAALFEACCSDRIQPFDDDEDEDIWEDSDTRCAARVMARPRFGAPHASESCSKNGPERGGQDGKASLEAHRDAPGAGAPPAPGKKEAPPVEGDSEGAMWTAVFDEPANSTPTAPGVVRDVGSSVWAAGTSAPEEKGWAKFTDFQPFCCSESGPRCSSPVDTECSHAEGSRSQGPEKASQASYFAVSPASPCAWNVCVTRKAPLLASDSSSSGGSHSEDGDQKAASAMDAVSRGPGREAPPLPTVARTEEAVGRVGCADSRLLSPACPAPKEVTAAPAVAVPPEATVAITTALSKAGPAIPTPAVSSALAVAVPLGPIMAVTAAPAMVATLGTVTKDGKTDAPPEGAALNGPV
Chain of UniProt P69892 (P69892 whole entry): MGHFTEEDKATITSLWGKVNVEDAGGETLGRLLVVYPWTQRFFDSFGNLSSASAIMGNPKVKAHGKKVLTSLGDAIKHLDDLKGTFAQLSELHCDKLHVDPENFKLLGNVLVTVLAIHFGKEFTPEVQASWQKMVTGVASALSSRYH
Chain of UniProt Q13131 (Q13131 whole entry, looked up): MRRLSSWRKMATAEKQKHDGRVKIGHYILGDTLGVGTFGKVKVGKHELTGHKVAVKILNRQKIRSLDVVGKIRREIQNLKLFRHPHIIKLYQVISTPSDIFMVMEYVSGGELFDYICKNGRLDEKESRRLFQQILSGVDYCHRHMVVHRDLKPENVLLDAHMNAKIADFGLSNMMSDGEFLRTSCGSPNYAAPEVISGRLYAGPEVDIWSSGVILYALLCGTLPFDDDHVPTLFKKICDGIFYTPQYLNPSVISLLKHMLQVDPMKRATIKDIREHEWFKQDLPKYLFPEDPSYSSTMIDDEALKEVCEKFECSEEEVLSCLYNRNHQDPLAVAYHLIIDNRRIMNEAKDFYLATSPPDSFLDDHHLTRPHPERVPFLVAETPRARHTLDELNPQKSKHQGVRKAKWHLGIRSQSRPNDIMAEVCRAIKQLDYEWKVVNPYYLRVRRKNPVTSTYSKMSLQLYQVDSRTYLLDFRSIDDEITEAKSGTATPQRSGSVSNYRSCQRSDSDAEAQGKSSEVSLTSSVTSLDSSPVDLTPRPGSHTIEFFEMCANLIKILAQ
Chain of UniProt P31323 (P31323 whole entry): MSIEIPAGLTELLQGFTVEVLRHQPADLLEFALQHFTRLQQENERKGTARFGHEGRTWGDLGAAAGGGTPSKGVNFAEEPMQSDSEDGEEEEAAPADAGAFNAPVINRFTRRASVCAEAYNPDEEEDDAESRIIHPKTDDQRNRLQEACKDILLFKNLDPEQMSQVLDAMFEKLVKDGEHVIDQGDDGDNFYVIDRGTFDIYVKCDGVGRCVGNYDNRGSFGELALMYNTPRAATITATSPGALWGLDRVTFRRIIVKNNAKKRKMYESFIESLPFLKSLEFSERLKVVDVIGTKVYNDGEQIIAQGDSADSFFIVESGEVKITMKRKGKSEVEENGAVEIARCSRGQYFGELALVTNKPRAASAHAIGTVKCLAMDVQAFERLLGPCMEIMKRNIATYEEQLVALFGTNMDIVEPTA
Chain of UniProt Q96EV8 (Q96EV8 whole entry): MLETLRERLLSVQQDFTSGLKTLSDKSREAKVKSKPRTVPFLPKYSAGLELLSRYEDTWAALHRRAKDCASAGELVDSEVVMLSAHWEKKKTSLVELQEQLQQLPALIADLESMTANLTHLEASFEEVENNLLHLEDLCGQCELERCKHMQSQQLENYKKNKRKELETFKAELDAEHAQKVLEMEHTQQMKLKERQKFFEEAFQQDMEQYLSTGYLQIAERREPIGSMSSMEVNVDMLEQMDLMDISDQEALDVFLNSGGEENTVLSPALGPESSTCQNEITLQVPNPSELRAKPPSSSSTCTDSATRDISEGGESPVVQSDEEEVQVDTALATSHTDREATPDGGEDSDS

| Target | log2 fold change |
| --- | --- |
| FER (peptide sequence: NCLVGENNVLK, peptide start residue: 689) (UniProt P16591) | -0.84 |
| UniProt Q9UBS0 (peptide sequence: HPFIVELAYAFQTGGK, peptide start residue: 128) | -0.89 |
| TOP2A (peptide sequence: GESDDFHMDFDSAVAPR, peptide start residue: 1493) (UniProt P11388) | -0.599 |
| CAMK2G (peptide sequence: GAILTTMLVSR, peptide start residue: 302) (UniProt Q13555) | -1.14 |
| LIMK1 (peptide sequence: VNADPDYLPR, peptide start residue: 546) (UniProt P53667) | -1.05 |
| SLK (peptide sequence: LADFGVSAK, peptide start residue: 171) (UniProt Q9H2G2) | -3.91 |
| UniProt Q13131 (peptide sequence: VGKHELTGHK, peptide start residue: 43) | -5 |
| UniProt Q16629 (peptide sequence: YFQSPSR, peptide start residue: 189) | 1.29 |
| TAOK3 (peptide sequence: VLIDLIQR, peptide start residue: 285) (UniProt Q9H2K8) | -1.49 |
| DTNBP1 (peptide sequence: YEDTWAALHRR, peptide start residue: 55) (UniProt Q96EV8) | -0.512 |
| UniProt O00506 (peptide sequence: LADFGVAGQLTDTQIKR, peptide start residue: 160) | -1.08 |
| UniProt Q6ICG6 (peptide sequence: KAAEPEVEVEVYRR, peptide start residue: 72) | -1.02 |
| UniProt Q8TBX8 (peptide sequence: HGAGAEISTVHPEQYAK, peptide start residue: 394) | -1.92 |
| LIMK2 (peptide sequence: TLDFGLNVK, peptide start residue: 553) (UniProt P53671) | -1.38 |
| XRCC5 (peptide sequence: VDEEQMK, peptide start residue: 326) (UniProt P13010) | -0.825 |
| HBG2 (peptide sequence: MVTGVASALSSR, peptide start residue: 134) (UniProt P69892) | 0.206 |
| PMPCA (peptide sequence: LYLNVLNR, peptide start residue: 363) (UniProt Q10713) | -0.407 |
| UniProt O75170 (peptide sequence: ILEAWEANDHTQAAGGMR, peptide start residue: 456) | -0.977 |
| TNIK (peptide sequence: KFQSFIESCLVK, peptide start residue: 261) (UniProt Q9UKE5) | -0.632 |
| UniProt P07437 (peptide sequence: IREEYPDRIMNTFSVVPSPK, peptide start residue: 155) | -2.5 |
| TIMM44 (peptide sequence: ALSQGVESVKK, peptide start residue: 178) (UniProt O43615) | 0.555 |
| EPHB3 (peptide sequence: VSDFGLSR, peptide start residue: 537) (UniProt P54753) | 0.918 |
| CLIC1 (peptide sequence: IGNCPFSQR, peptide start residue: 21) (UniProt O00299) | 0.243 |
| RBM34 (peptide sequence: NGAQIADGFR, peptide start residue: 263) (UniProt P42696) | 0.437 |
| IRAK4 (peptide sequence: MGEGGFGVVYK, peptide start residue: 192) (UniProt Q9NWZ3) | -2.25 |
| PRKAR2B (peptide sequence: CVGNYDNR, peptide start residue: 211) (UniProt P31323) | 0.866 |
| RPL4 (peptide sequence: MFAPTKTWR, peptide start residue: 101) (UniProt P36578) | 0.751 |
| MYBBP1A (peptide sequence: VLKGNTAEGCVHETQEK, peptide start residue: 933) (UniProt Q9BQG0) | 2.16 |
| SDAD1 (peptide sequence: TLYTHIVTDIK, peptide start residue: 136) (UniProt Q9NVU7) | -0.683 |
